FMDV inh = High Throughput Screening for Foot and Mouth Disease Virus Antivirals | FMDV antiviral cell-based qHTS | Potency, µM (top dose mostly 57.9 µM), without a hit: at the top dose activity change, negative = inhibition, actives largely listed as inhibitors | 410,000 tested, 1.2% active | AID 1159524, 2015; calls by dose curve; tested in HEK293T cells; further: read-out not given here; potency means the concentration at half of the fitted maximal effect; nearly all actives have a fitted effect of over 45% in size
VACV mCherry inh = qHTS for Stage-Specific Inhibitors of Vaccinia Orthopoxvirus: mCherry Reporter Primary qHTS; Potency, µM (doses to about 36.5 µM), without a hit: at the top dose activity change, negative = inhibition, usual class: inhibitors; 310,000 tested, 0.63% active; Vaccinia virus mCherry reporter infection, fluorescence; calls by dose curve; tested in A549 cells; further: potency means the concentration at half of the fitted maximal effect; nearly all actives have a fitted effect of over 35% in size
Vaccinia Venus = qHTS for Stage-Specific Inhibitors of Vaccinia Orthopoxvirus: Venus Reporter Primary qHTS; Vaccinia virus Venus reporter expression, fluorescence; Potency, µM (top dose mostly 36.5 µM), inactives show at the highest dose activity change, negative = inhibition, usual class: inhibitors; 330,000 tested, 0.46% active; AID 720580, 2013; calls by dose curve; tested in A549 cells; further: potency means the concentration at half of the fitted maximal effect; nearly all actives have a fitted effect of over 30% in size
HCV inhibitor = qHTS Assay for Inhibitors of Hepatitis C Virus (HCV). 340,000 tested, 3.4% active. Potency, µM (highest dose often 41.8 µM), inactives show top-dose activity change, negative = inhibition, usual class: inhibitors. Huh7.5.1 HCVcc-Cre infection, luciferase reporter, 44 h; active means well fitted inhibition curve with a large enough effect; inconclusive means small, poorly fitted or top-dose-only effect, or another doubt; inactive means no such curve, though single readings can be large or run the other way; further: potency means the concentration at half of the fitted maximal effect
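Infectious HCV cell culture screen: compound-treated cells (1,000/well, pre-plated 4 h) are infected with HCVcc-Cre at roughly 0.5 moi and grown 44 h. Infection is quantified by luciferase signal after 15 min substrate incubation at room temperature.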
HCMV antiviral = qHTS Assay for inhibitors of the human cytomegalovirus (HCMV) | HFF cells, HCMV-luciferase reporter, 72 h; hits give low values | activity change, negative = inhibition, % at 57.5 µM | 410,000 tested, 4.5% active; in the data active means activity change below about -60%; inconclusive means no clear call, values can overlap the other calls; inactive means above about -39%
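Inhibition of viral replication was scored as loss of reporter luminescence in HFFs infected with HCMV-luciferase (MOI 1 PFU/cell) for 72 h; compounds tested at 2 doses, normalized to buffer and Salinomycin controls.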
An asterisk follows results filed as active; i = inactive; u = inconclusive; x = not tested or not shown; ! = a repeat was not active; [ ] = remark or other dose. Sampled rows, rich in hits. Any-hit rate of the full collection: about 7.3%. On the % scale 0 is the no-effect control and ±100 the full control effect.

SMILES	FMDV inh	VACV mCherry inh	Vaccinia Venus	HCV inhibitor	HCMV antiviral
Cc1cc(C(=O)N/N=C/c2cc(N=Nc3ccccc3)ccc2O)n[nH]1	10%	u	u	22µM*	x
COc1ccc(Nc2cc3c(cn2)ncn3Cc2ccccc2)c(C)c1	x	x	x	x	-15
Cc1ccc(-c2nc(NC(=O)c3nn(C)cc3[N+](=O)[O-])sc2C)cc1	11µM*	x	x	4.5µM*	-104*
CCc1ccccc1NC(=O)C(=O)NCC(c1cccnc1)N1CCN(c2ccccc2F)CC1 (configuration not stated)	40µM*	-9%	-18%	x	-8
CC(=O)Nc1ccc(S(=O)(=O)N2CCC(C(=O)c3ccc(Cl)cc3)CC2)cc1	-25%	i	0%	u	-63*
O=C(Nc1ccc(Cl)c(Cl)c1)OCc1cccnc1	-19%	x	x	22µM*	-12
O=c1[nH]c2c(-c3nc(-c4ccc(Cl)cc4)cs3)c(O)cn2c2ccccc12	x	26%	-3%	x	x
COc1ccc(-n2nnnc2S(=O)(=O)Cc2ccc(C(=O)O)cc2)cc1	28µM*	x	x	-15%	-18
Cc1ncc(CN2CCCC(C(=O)Nc3ccc(-c4cccc(F)c4)cc3)C2)n1C (configuration not stated)	u	u	-23%	3.5µM*	-29
COc1ccc(NS(=O)(=O)c2ccc(C(=O)N3CCCCCC3)cc2)cc1	-22%	-19%	-14%	14µM*	-74*
COc1cc2nc(N3CCN(C)CC3)nc(NC3CCN(Cc4ccccc4)CC3)c2cc1OC	x	-1%	-27%	x	x
CCOC(=O)c1ccc(N2C(=O)c3[nH]nc(-c4ccc(OC)cc4)c3C2c2ccccc2Cl)cc1 (configuration not stated)	u	u	-22%	x	11
O=[N+]([O-])c1ccc2c(c1)-c1ccccc1C2=NO	-5%	-15%	-20%	u	-70*
Cc1ccc(NC(=O)C2CCCN(S(=O)(=O)c3cnc[nH]3)C2)cc1F (configuration not stated)	-10%	-2%	-8%	u	61
O=C(O)/C=C/C(O)c1ccc(Cl)cc1 (configuration not stated)	-18%	-18%	-12%	-2%	42
COc1ccc(NC(=O)c2ccccn2)cc1OC	65%	x	x	-10%	12
Cc1[nH]c(=O)[nH]c(=O)c1CCSSCCc1c(C)[nH]c(=O)[nH]c1=O	x	x	x	x	17
CC(C)c1c(C(=O)NCC2(N3CCOCC3)CCCC2)cnn1-c1nccc(-c2cccs2)n1	8%	-13%	-8%	x	x
COc1ccccc1C(=O)Nc1ccc(Oc2nnc(-c3ccc(C)cc3)c3ccccc23)cc1	-22%	-9%	-7%	u	-70*
S=C(Nc1ccc(Br)cc1)NC1CCCC1	36%	-16%	-22%	-3%	-65*
CCc1ccc2occ(CC(=O)NCc3ccccc3)c2c1	-6%	-30%	-25%	x	-30
CC(=O)c1ccc(N2CCN(C(=O)c3ccc(-c4ccccc4)cc3)CC2)cc1	-8%	i	-9%	4%	-66*
c1ccc(-c2cc(-c3nnc4n3N=C(c3ccc5ccccc5c3)CS4)[nH]n2)cc1	u	u	u	9%	-96*
CCN(C(=O)c1cc2c(s1)-c1ccccc1OC2)c1cc(Cl)ccc1OC	u	-9%	4%	x	-30
O=C(Nc1ccc(S(=O)(=O)N2CCCCC2c2cccnc2)cc1)c1ccc(F)cc1 (configuration not stated)	u	-18%	-10%	x	-38
SMILES	FMDV inh	VACV mCherry inh	Vaccinia Venus	HCV inhibitor	HCMV antiviral
Cc1nn(-c2ccccc2)c(C)c1NC(=O)COc1ccc(Br)cc1Cl	22µM*	-17%	-7%	u	u
O=S1(=O)N[C@@H](Cc2ccccc2)COc2cccc(NCCCN3CCOCC3)c21	x	x	x	x	-11
C=CCN=C1NC(c2ccccc2)C(C(=O)OC)=C(C)N1C (configuration not stated)	x	x	x	x	5
O=C1c2ccccc2C(=O)c2c(O)ccc(O)c21	-20%	x	x	x	x
OCC1(Cc2cccc(C(F)(F)F)c2)CCN(Cc2cc3ccccc3o2)CC1	-28%	u	u	-26%	-32
CCC(C(=O)NCCCN1CC(C)CC(C)C1)n1nc(C)c2sc3ccccc3c2c1=O (configuration not stated)	0%	x	x	-13%	-73*
COc1ccc(/C=N/NC(=O)c2[nH]c3ccc(Br)cc3c2-c2ccccc2)c(C(=O)O)c1OC	-16%	i	u	11%	-63*
NC(=O)c1ccc(N2CCCCCC2)c([N+](=O)[O-])c1	-9%	i	-12%	4%	-60*
Cc1nn(-c2ccccc2)c(C)c1NC(=O)COc1ccccc1C#N	-5%	-5%	-6%	x	-35
CCc1ccccc1NC(=O)c1nn(-c2ccc(C)cc2)c(=O)c2c1c1ccccc1n2C	-11%	-6%	1%	x	14
COc1cc(NC(=O)CSc2nc(C)c(C(=O)Nc3ccccc3)c(-c3ccc(OC)c(OC)c3)c2C#N)c(OC)cc1Cl	3%	-6%	-2%	x	21
CN1CCN(C(=O)c2ccc(N3CC4ON=C(c5c(F)cccc5Cl)C4C3)cc2)CC1 (configuration not stated)	x	x	x	x	-13
O=C1C=C(NNC(=O)c2ccccc2Br)CCC1	3%	i	-10%	2%	-62*
CCOC(=O)c1c(NC(=O)COC(=O)Cn2cnc3ccccc32)sc(C)c1C	-6%	10µM*	u	u	18
COc1cc(-c2noc(C)c2C#Cc2ccc(N)cc2)cc(OC)c1OC	10%	-30%	u	2.2µM*	-19
CCc1ccc(NC(=O)CSc2ncc(S(=O)(=O)c3cc(C)ccc3C)c(=O)[nH]2)cc1	-7%	8%	-3%	x	-1
Cc1noc(/C=C/c2ccccc2F)c1S(=O)(=O)N1CCC(C(=O)Nc2ccc(C#N)cc2)CC1	u	-4%[7.34 µM]	-4%[7.34 µM]	x	12
CC(C)OCCCN1C(=O)c2[nH]nc(-c3ccccc3O)c2C1c1ccc(OCc2ccccc2)cc1 (configuration not stated)	-5%	u	u	x	-98*
CCOc1ccccc1NC(=O)c1ccoc1C	2%	-6%	1%	6.3µM*	7
Cc1cccnc1Nc1nc(-c2ccccc2)cs1	8%	x	x	16µM*	185

Screening results: PubChem BioAssay, National Center for Advancing Translational Sciences (NCATS)
